NR3A LBD binder: binders of NR3A ligand-binding domain, primary screen, biophysical, differential scanning fluorimetry, uHTS; 340,000 tested, 2.5% active; Tm shift relative to glycine control, % at 25 µM; AID 1259313, 2017; Glutamate receptor ionotropic, NMDA 3A (GRIN3A) ligand-binding domain; NR3A LBD differential scanning fluorimetry, Tm shift; 0% = protein alone, 100% = glycine-bound protein;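 active = melting temperature shift of at least 10% of the positive control shift, at one fixed dose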
AI-2 QS mod: Vibrio harveyi AI-2 quorum sensing modulators, primary screen, JMH597 strain, luminescence/OD600 ratio | Vibrio harveyi JMH597 AI-2 luminescence/OD600 ratio, 9 h; hits give low values; strain lacks LuxN and CqsS sensors; 0 = neutral-control median | activity change, % at 7.5 µM | 300,000 tested, 0.4% active; in the data active = activity change below about -75%, passing the limit was not always enough;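 note: luminescence divided by OD600 gain over 9 h not by final OD600 alone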
NTR1 ag: agonists of human NTR1, primary screen, imaging, U2OS cells, beta-arrestin-GFP, high content | NTR1-U2OS beta-arrestin-GFP spot imaging, agonist mode | activation, % at 20 µM | Neurotensin receptor type 1 (Homo sapiens), P30989 | 330,000 tested, 0.17% active;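 active = activation at or above 40% of the spot to cytoplasm intensity ratio, with at least 20 cells analyzed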
SUMO Mot1 rescue: yeast Mot1-301 growth rescue at high temperature, primary screen, SUMOylation pathway inhibitor project, S. cerevisiae, ATP luminescence, 38.5C; growth rescue, % at 18.8 µM; 320,000 tested, 1% active; S. cerevisiae Mot1-301 growth rescue; percent above DMSO median, 100 means doubled;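 active = every valid replicate shows activation above 250% relative to neutral control wells; inactive = the rest, any valid replicate at or below 250%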
Cardio protect: cardioprotection against H2O2-induced cell death, primary screen, uHTS, H9c2 cells, ATPLite luminescence. 360,000 tested, 0.63% active. protection from H2O2 cell death, % at 20 µM. H9c2 cardiomyocytes, H2O2 injury protection, 2 h. AID 588492, 2011;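 active = compounds giving at least 50% protection of heart cells from peroxide-induced death in the single-dose screen, raw or plate-pattern-corrected value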
AHR act: AHR activators, primary screen, cell-based, luminescence, luciferase reporter, human. activation, % at 5 µM. 320,000 tested, 2.5% active. Aryl hydrocarbon receptor (Homo sapiens), P35869. AHR-responsive luciferase reporter cells. AID 2796, 2010; in the data active = activation above about 47%
Target sequence (P35869 whole entry, looked up): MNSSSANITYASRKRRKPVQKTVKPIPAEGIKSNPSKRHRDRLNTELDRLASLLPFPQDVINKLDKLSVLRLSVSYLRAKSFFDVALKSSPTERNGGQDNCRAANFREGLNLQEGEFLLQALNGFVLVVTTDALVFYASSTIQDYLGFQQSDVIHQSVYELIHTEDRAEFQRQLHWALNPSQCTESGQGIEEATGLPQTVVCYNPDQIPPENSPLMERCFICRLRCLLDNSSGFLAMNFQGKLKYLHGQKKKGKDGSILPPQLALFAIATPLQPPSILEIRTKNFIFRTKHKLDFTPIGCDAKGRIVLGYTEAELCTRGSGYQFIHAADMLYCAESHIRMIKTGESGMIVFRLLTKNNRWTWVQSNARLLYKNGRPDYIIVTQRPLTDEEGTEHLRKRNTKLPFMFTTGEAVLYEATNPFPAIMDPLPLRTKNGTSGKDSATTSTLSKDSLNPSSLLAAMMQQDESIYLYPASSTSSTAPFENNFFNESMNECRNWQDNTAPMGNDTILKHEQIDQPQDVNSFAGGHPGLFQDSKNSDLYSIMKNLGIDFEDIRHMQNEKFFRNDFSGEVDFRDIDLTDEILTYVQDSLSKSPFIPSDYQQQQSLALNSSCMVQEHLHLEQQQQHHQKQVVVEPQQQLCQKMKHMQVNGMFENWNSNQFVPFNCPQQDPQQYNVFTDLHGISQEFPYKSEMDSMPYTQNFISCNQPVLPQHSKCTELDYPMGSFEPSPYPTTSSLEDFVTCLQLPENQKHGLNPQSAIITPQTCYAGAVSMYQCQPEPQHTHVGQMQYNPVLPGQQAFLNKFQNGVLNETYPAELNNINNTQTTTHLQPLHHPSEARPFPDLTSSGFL
Each line names hits and unclear results; the compound was inactive in the other large screens. Only some compounds are listed: those with a hit (about 6.2% of all), similar ones and a draw of the others.

O=C(Nc1nc2ccc(F)cc2s1)c1cccc(S(=O)(=O)N2CCc3ccccc32)c1	NR3A LBD binder 14.3
COc1ccc(N2CC(C(=O)N(CC(C)C)c3c(N)n(Cc4ccccc4)c(=O)[nH]c3=O)CC2=O)c(OC)c1 (centres undefined)	none (no result: AI-2 QS mod)
COc1ccc(/C=N/NC(N)=S)cc1	none
COc1ccc(NC(=O)Nc2ccc3oc(C)nc3c2)cc1	NR3A LBD binder 25
O=[N+]([O-])c1cccc(-c2ccc(C(=S)N3CCOCC3)o2)c1	none
C/C(=N\NC(=O)COc1ccc(C(C)(C)C)cc1)c1ccc(-n2ccnc2)cc1	AHR act 72.9
O=C(NCc1ccccc1)C1CC(=O)N(C2CCCCC2)C1 (centres undefined)	SUMO Mot1 rescue 318
Cc1ccc(Cn2c(C(CO)Nc3nc(-c4ccc(F)cc4)cs3)nc3ccccc32)cc1 (centres undefined)	NR3A LBD binder 19
CS(=O)(=O)c1nc(S(=O)(=O)c2ccc(Cl)cc2)c(NCCCN2CCCC2=O)s1	none
COCCCNc1nc2c(-c3cccc(C)c3)nnn2c2ccccc12	AHR act 48.8
O=C(OCCNc1nc(-c2ccccc2)nc2ccccc12)c1cccnc1	AHR act 48
CCc1ccc2[nH]cc(S(=O)(=O)c3ccc(C)c(C)c3)c(=O)c2c1	none
O=C1NC(=Nc2ccccc2)S/C1=C\C=C\c1ccco1	NR3A LBD binder 11
COc1cccc(NC(=O)CN(C)CC(=O)NCC(=O)Nc2ccc(F)cc2)c1	NR3A LBD binder 19 (no result: AI-2 QS mod)
CCOC(=O)c1[nH]cnc1C(=O)Nc1ccc(F)cc1	none
CCOC(=O)C1C(=O)C(=O)N(C2CCCCC2)C1C(=O)OCC (centres undefined)	none (no result: AI-2 QS mod, NTR1 ag, SUMO Mot1 rescue, AHR act)
O=C(Nc1nc(-c2ccccc2)cs1)c1ccccc1NS(=O)(=O)c1ccc(F)cc1	NR3A LBD binder 32
Cc1ccc(CNS(=O)(=O)c2ccc(-n3cccn3)cc2)cc1	none (no result: NR3A LBD binder, AI-2 QS mod, NTR1 ag, SUMO Mot1 rescue, AHR act)
COC(=O)c1c(/N=C/N(C)C)sc2c1CCN(c1ncc(C(F)(F)F)cc1Cl)C2	AHR act 71.9
Cc1nn(CC(=O)Nc2ccc(Cl)cc2)c(=O)c2cc(-c3ccccc3)nn12	none
Cc1cccc(C(=O)Nc2ccc(S(=O)(=O)Nc3nc(C)cc(C)n3)cc2)c1	NR3A LBD binder 13
O=C(NC1CC1)C1=C[C@@H](C2CC2)C[C@@H](OCCCCO)O1	none
CCOC(=O)C1CCN(C(=O)CCC2CCCC2)CC1	none
COc1cc(CNc2ccc(N3CCCCC3)cc2)ccc1OCC(=O)NC(C)(C)C	none
COc1ccccc1/C=N/NC(=O)c1cc2c(OC)c(OC)ccc2[nH]1	none (no result: AHR act)
CN(C)C(=O)CN1C(=O)NC2(CCc3ccccc32)C1=O (centres undefined)	none
CCCN(C(=O)CCl)C1=CCCCC1	none
Oc1ccc(/C=N/Nc2ncc(Br)cn2)c(O)c1	NR3A LBD binder 31.1
CC1CCCCN1C(=O)C1COc2ccccc2O1 (centres undefined)	none
CC(=O)Nc1nc2cc3c(cc2s1)OCO3	AHR act 54
O=C(NC(=S)NNC(=O)c1cccs1)c1ccc(Br)o1	AI-2 QS mod -88
C[C@@H]1CN([C@@H](C)CO)C(=O)CCCn2nncc2CO[C@H]1CN(C)S(=O)(=O)c1cccs1	none (no result: NR3A LBD binder, AI-2 QS mod, NTR1 ag, SUMO Mot1 rescue, AHR act)
CCc1ccccc1NC(=O)NCc1ccc2c(c1)OCO2	AHR act 68
COc1ccc(CN2CCC(n3nccc3NC(=O)c3cccc(F)c3)CC2)cc1O	none
CC(C)(C)c1nn(-c2ccccc2)c2[nH]c(=O)c(CNCc3ccco3)cc12	Cardio protect 79.0
C=CCn1c(COc2ccccc2)nnc1SC(C)C(=O)N/N=C/c1cc(Cl)ccc1O (centres undefined)	Cardio protect 66.6
COc1ccc(C/C(C)=N\NC(=O)c2c[nH]c3ccccc23)cc1OC	AHR act 52.8
CCOC1=CC2=C(C(=O)C(Cl)=CC2=O)[C@@H]2CN(S(=O)(=O)c3ccc(C)cc3)[C@@H](c3ccccc3)[C@H]12	none (no result: NR3A LBD binder, AI-2 QS mod, NTR1 ag, SUMO Mot1 rescue, AHR act)
O=C(N/N=C/c1ccc(-c2ccccc2[N+](=O)[O-])o1)c1cccnc1	AHR act 54.7
Cc1ccc(C(=O)Nc2ccc(Cl)cn2)cc1S(=O)(=O)N1CCOCC1	NR3A LBD binder 18.7 (no result: SUMO Mot1 rescue)
Fc1ccc(-c2nc3nc4ccccc4nc3n2Cc2ccco2)cc1	NR3A LBD binder 21
O=C1/C(=C\c2ccc(O)c(O)c2)SC(=S)N1Cc1ccccc1	NR3A LBD binder 29 (no result: AHR act)
COc1ccc2oc(=N)c(C(=O)Nc3cccc(C)c3C)cc2c1	none
Oc1ccc2c(ccc3[nH]cnc32)c1	none
COc1ccc(CNC(=O)[C@@H](NC(=O)C2CCN(S(=O)(=O)c3ccc(C)cc3)CC2)C(C)C)cc1OC	none
O=C1c2ccccc2NC(c2cccc(O)c2)N1Cc1ccco1 (centres undefined)	AHR act 48
Oc1ccc2ccccc2c1/C=C/c1ccc2c(Br)cc(Br)c(O)c2n1	NR3A LBD binder 15.0 (no result: AI-2 QS mod, NTR1 ag, SUMO Mot1 rescue, AHR act)
Cc1ccc(C(C(=O)NCC2CCCO2)N(C(=O)c2snc(C(N)=O)c2N)c2ccc(C)c(C)c2)o1 (centres undefined)	none
COc1cc(NC(=O)c2ccc(-c3cn[nH]c3)c3ccoc23)cc(OC)c1OC	Cardio protect 66 (no result: NR3A LBD binder, AI-2 QS mod, NTR1 ag, SUMO Mot1 rescue, AHR act)
COc1ccc(OC)c2[nH]c(C(=O)N/N=C/c3ccccc3O)cc12	NR3A LBD binder 18
COc1ccc(CN(C(=O)Cc2c[nH]c3ccccc23)C(C(=O)NC2CCCCC2)c2ccc(C)o2)cc1 (centres undefined)	none
Cc1cccc(-n2ccnc2CN2CCC(CO)(Cc3ccccc3)CC2)c1	SUMO Mot1 rescue 643
Cc1ccc(CNC(=O)Cn2nnc(C(=O)Nc3cc(C)ccc3C)c2N)cc1	NR3A LBD binder 14.8
CN(CC(=O)Nc1ccccc1Cl)C(=O)c1ccc(N2C(=O)CCC2=O)cc1	none (no result: AI-2 QS mod, SUMO Mot1 rescue, AHR act)
COc1ccc2oc(-c3ccccc3)cc(=O)c2c1	none (no result: NR3A LBD binder, AI-2 QS mod, NTR1 ag, SUMO Mot1 rescue, AHR act)
CC(C)(C)CN1CCC(Oc2cccc(C(=O)N3CCNC(=O)C3(C)C)c2)CC1	none
COc1ccc(N2CCN(S(=O)(=O)CCNC(=O)C3CCCCC3)CC2)cc1	none
COc1cccc(C(=O)Nc2ccc(C(F)(F)F)n(C)c2=O)c1	AHR act 56
Oc1ccc(C[C@H]2CNC(=S)N2CC2CCCN2C[C@H](Cc2ccc(O)cc2)N2C[C@H](Cc3ccc(O)cc3)N(CC3CCCCCC3)C2=S)cc1 (some centres undefined)	NR3A LBD binder 28 (no result: AI-2 QS mod, NTR1 ag, SUMO Mot1 rescue, AHR act)
